Compound activity from PubChem BioAssay.
The list is not random: actives were taken first. Their share in the collection is about 2.4%.
D2 ag-1: D2 dopamine receptor (human) agonism | P14416 | HEK293 T-REx D2 cells, calcium flux agonist mode | activation, % at 2 µM | actives 0.53% (n = 340,000);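 active = activation over 3 SD above normal in the single-dose calcium agonist read, cut at about 30% in these data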
Target sequence (P14416 whole entry, looked up): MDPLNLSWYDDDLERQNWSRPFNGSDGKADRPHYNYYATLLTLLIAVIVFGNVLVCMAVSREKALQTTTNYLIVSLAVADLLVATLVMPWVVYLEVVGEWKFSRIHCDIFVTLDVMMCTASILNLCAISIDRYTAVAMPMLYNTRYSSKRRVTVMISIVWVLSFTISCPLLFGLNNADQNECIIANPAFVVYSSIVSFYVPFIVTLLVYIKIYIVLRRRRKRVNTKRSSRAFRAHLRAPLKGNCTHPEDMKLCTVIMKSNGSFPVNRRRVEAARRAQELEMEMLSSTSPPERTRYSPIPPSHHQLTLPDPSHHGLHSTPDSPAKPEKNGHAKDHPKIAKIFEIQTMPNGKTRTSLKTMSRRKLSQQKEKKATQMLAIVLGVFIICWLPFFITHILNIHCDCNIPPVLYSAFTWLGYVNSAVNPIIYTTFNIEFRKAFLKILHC
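Tetracycline-induced HEK293 T-REx cells with force-coupled D2 receptor, plated overnight at 30 C, loaded with no-wash calcium dye. After a 10 s baseline, compound was pin-added and calcium flux read kinetically for 180 s; calcium rises flagged agonists.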
D2 antag: antagonists of human D2 dopamine receptor; HEK293 TREx D2 cells, calcium flux, dopamine EC80; inhibition, % at 10 µM; actives 2% (n = 340,000); AID 485344; in the data active = inhibition above about 30%; inactive = below that, where a call was filed
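Overnight-induced (tetracycline, 30 C) HEK293 T-REx cells carrying force-coupled D2 receive a no-wash calcium dye, then compound, then EC80 dopamine at 180 s; signals are read kinetically throughout.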
D2 PAM-1: D2 dopamine receptor (human) potentiation; P14416; HEK293 T-REx D2, calcium flux, EC20 dopamine potentiation; potentiation, % at 10 µM; actives 0.34% (n = 340,000);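 active = potentiation over 3 SD above the plate norm, cut at about 30% in these data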
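Tetracycline-induced HEK293 T-REx cells force-coupled to calcium signalling expressed D2; compounds were pin-added after a 10 s baseline, read kinetically 180 s, then an EC20 dopamine challenge followed with a further 180 s calcium read.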
D2 PAM-2: potentiates the human D2 dopamine receptor allosterically | DiscoveRx D2 beta-arrestin cells, luminescence, 90 min; 100% = 57 uM dopamine signal | P14416 | potentiation, % (concentration not given with the values) | actives 0.23% (n = 360,000); in the data active = potentiation above about 50%
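D2 cells co-treated with compound plus 50 nM dopamine (EC20) for 90 min at 37 deg C to detect potentiation. Beta-arrestin recruitment was read as enzyme-fragment luminescence after 1 h at ambient temperature. Full response was set by 57 uM dopamine.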
D2 ag-2: agonists of human D2 dopamine receptor (beta-arrestin) | P14416 | DiscoveRx PathHunter D2 beta-arrestin, luminescence, 90 min; 100% = 57 uM dopamine signal | activation, % (no concentration beside the values) | actives 0.084% (n = 360,000) | AID 624465; in the data active = activation above about 40%
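Agonist mode: compounds alone added to overnight-plated D2 PathHunter cells for 90 min at 37 C, with 57 uM final dopamine (EC100) defining full response. Beta-arrestin recruitment detected by chemiluminescent reagent, read after 1 h at ambient temperature.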
A number is an active result; 0 = inactive; - = no result given.

SMILES | D2 ag-1 | D2 antag | D2 PAM-1 | D2 PAM-2 | D2 ag-2
O=C(CC1S/C(=N/N=C/c2cccs2)NC1=O)Nc1ccc(Cl)cc1 (stereo not given) | 0 | 43.8 | 0 | 0 | 0
Cn1nc(-c2ccccn2)nc2c(=O)n(C)c(=O)nc1-2 | 0 | 0 | 0 | 0 | 0
COC(=O)c1ccc(CN2CCC(CO)(Cc3cccc(OC)c3)CC2)cc1 | 0 | 37 | 0 | 0 | 0
Cc1csc(Sc2ccc([N+](=O)[O-])cc2C(=O)OCC(=O)NC2CCCC(C)C2C)n1 (stereo not given) | 0 | 0 | 0 | 0 | 0
COc1ccc(CCC(C)NC2C3CC4CC(C3)CC2C4)cc1 (stereo not given) | 0 | 40 | 0 | 0 | 0
COc1cccc(CN(C)C(=O)CNC(=O)c2cccs2)c1OC | 0 | 38 | 0 | 0 | 0
Nc1ccc(C(=O)OCc2nc3ccccc3s2)cc1 | - | - | - | 0 | 0
N#Cc1c(/N=C/c2ccc(Br)s2)sc2c1CCC2 | 0 | 0 | 0 | 0 | 0
COc1ccc(Cn2c(-c3ccc(C)cc3)nc3c(c(=O)c4ccccc4n3C)c2=O)cc1 | 0 | 37.5 | 0 | 0 | 0
O=S1(=O)N=C(N/N=C/c2cccs2)c2ccccc21 | 0 | 0 | 0 | 0 | 0
CCOc1cc2[nH]c(=O)n(CCC(=O)NCCc3ccc(OC)c(OC)c3)c(=O)c2cc1OCC | 0 | 0 | 35 | 0 | 0
Cc1ccc(NC(=O)CCN2C(=O)NC3(CCCC3)C2=O)c(C)c1 | 0 | 50.6 | 0 | 0 | 0
CCN(c1ccccc1)S(=O)(=O)c1cc(Br)cc2c1N(C(=O)C1CC1)CC2 | 0 | - | 0 | - | -
CCCOc1ccc(C(=O)NCC(c2cccs2)N(C)C)cc1 (stereo not given) | 0 | 0 | 0 | 0 | 0
O=C(CCN1C(=O)CSc2ccccc21)Nc1ccc(OC(F)(F)F)cc1 | 0 | 51.4 | 0 | 0 | 0
O=C(CCCn1c(=O)c2cccn2c2ccccc21)Nc1cccc(Cl)c1 | 0 | - | 0 | - | -
CCOc1ccc(NC(=O)Cn2c(=O)cc(C)c3c(C)nn(-c4ccc(CC)cc4)c32)cc1 | 0 | - | 0 | - | -
CSc1nnc2c3c4c(sc3nc(-n3nc(C)cc3C)n12)COC(C)(C)C4 | 0 | 48 | 0 | 0 | 0
O=C(NCc1ccccc1Cl)C1=CC=CN2CCS(=O)(=O)N=C12 | 0 | 0 | 0 | 0 | 0
CCOc1ccc(NCc2cc3c(C(C)(C)C)nn(-c4ccccc4)c3[nH]c2=O)cc1 | 0 | 0 | 0 | 0 | 0
COc1cccc(OC)c1OC(=O)C1CC(=O)N(c2ccc3c(c2)OCCO3)C1 (stereo not given) | - | - | - | 0 | 0
O=C(Nc1ccnn1C1CCN(CCCc2ccccc2)CC1)c1cccc(F)c1 | 34 | 0 | 0 | 0 | 0
O=C(Cn1nnc(-c2ccc3c(c2)OCO3)n1)NCc1ccccc1 | 0 | 0 | 0 | 0 | 0
Cc1ccc(NC(=O)CCC(=O)NN=Cc2ccc(C)o2)c(C)c1 | - | - | - | 0 | 0
CNC(=O)NC(=O)CN1C(=O)NC2(CCOc3ccccc32)C1=O (stereo not given) | 0 | 31 | 0 | 0 | 0
SMILES | D2 ag-1 | D2 antag | D2 PAM-1 | D2 PAM-2 | D2 ag-2
O=C1S/C(=C\c2ccc(N3CCOCC3)o2)C(=O)N1c1ccccc1 | 30.7 | 0 | 0 | 0 | 0
Cn1c(=O)cc(OCCCC(=O)NCCN2CCN(c3ccccc3F)CC2)c2ccccc21 | 32 | 36 | 0 | 0 | 0
Cc1nnnn1CC(=O)Nc1ccccc1[N+](=O)[O-] | 0 | 36.5 | 0 | 0 | 0
O=C(CSc1nc2ccccc2[nH]1)Nc1c(F)c(F)c(F)c(F)c1F | 0 | 0 | 43 | 0 | 0
COc1ccc(C2=NS(=O)(=O)N(C)C(C(=O)Nc3ccc(OC)c(OC)c3)=C2)cc1 | 0 | 56 | 0 | 0 | 0
Cc1ccc(CNC(=O)c2nnn(-c3cccc(C)c3)c2N)cc1 | - | - | - | 0 | 0
CCn1c(SCC(=O)Nc2ccc(C(=O)OC)cc2)nc2cccnc21 | 0 | 0 | 35 | 0 | 0
COc1ccc(C(=O)Nc2cccc(OCc3cc(=O)n4c5c(sc4n3)CCCC5)c2)cc1 | 0 | - | 0 | - | -
